Sampled rows, rich in hits. Any-hit rate of the full collection: about 0.4%.
AID inhibitor – Primary qHTS assay for inhibitors of Activation Induced Cytidine Deaminase (AID): AID signal. Single-stranded DNA cytosine deaminase (Homo sapiens), Q9GZX7. AID deamination FRET fluorescence, UDG-coupled, 4 h. Potency, µM (series often up to 115 µM), usual class: inhibitors. 91,000 tested, 0.32% active. AID 1347428, 2020; also: nearly all actives have a fitted effect of over 25% in size
Target sequence (Q9GZX7 whole entry, looked up): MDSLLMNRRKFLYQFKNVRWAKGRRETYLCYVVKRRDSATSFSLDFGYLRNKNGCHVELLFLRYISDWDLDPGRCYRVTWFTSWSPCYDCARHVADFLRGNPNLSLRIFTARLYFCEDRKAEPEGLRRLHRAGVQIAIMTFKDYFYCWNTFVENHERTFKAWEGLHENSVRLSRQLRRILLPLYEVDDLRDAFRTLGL
UDG counterscr – Primary qHTS assay for inhibitors of Activation Induced Cytidine Deaminase (AID): UDG Counterscreen signal; Uracil-DNA glycosylase; 91,000 tested, 0.14% active; FRET deamination/UDG coupled assay, UDG read, 4 h; Potency, µM (titrated, usually from 115 µM), without a hit: top-dose activity change, negative = inhibition, usual class: inhibitors; also: nearly all actives have a fitted effect of over 65% in size
The depositor's hits bear a star; i = inactive; u = inconclusive; [ ] = remark or other dose. Calls follow the shape of the dose curve; as a rule, active = well fitted curve in the direction sought with a large enough effect; inconclusive = small, poorly fitted or top-dose-only effect, or another doubt; inactive = no such curve, though single readings can be large; an effect the other way counts as inactive or inconclusive. % is scaled to controls: 0 for no effect and ±100 for the full control effect; potency is read from the fitted curve at half-maximal effect.

SMILES | AID inhibitor | UDG counterscr
Cc1ccc(Cc2nc3ccccc3nc2SCC(=O)N2CCCCC2C)cc1 (configuration not stated) | 50µM* | -19%
COc1ccc2cc(C(=O)N3CCN(S(=O)(=O)c4ccc(C)cc4)CC3)c(C)nc2c1 | i | -13%
Cc1cccc(-n2cc(-c3ccccc3)c3c(N4CCC(C)CC4)ncnc32)c1 | u | -4%[57.5 µM]
O=S1(=O)c2ccccc2N(Cc2ccc(Cl)cc2)c2ccccc21 | 79µM* | -29%
Cc1ccc(-c2noc(CN(C(=O)COc3cc(C)cc(C)c3C)C(C)C)n2)cc1 | 79µM* | -19%
Cc1cccc(-n2nnnc2C2(N3CCCC3)CCCC2)c1 | i | 0%
CCCOc1ccc(/C(O)=C2\C(=O)C(=O)NC2c2ccc(C(C)(C)C)cc2)cc1 (configuration not stated) | i | -23%
COc1ccc(C(=O)Nc2ccc(N3CCN(S(C)(=O)=O)CC3)cc2)cc1OC | i | 3%
O=C(NCCc1ccc2c(c1)OCCO2)c1ccc(NC(=O)c2cccs2)cc1 | i | -18%
Cc1ccc(CC(=O)N(Cc2nc(-c3ccccc3)no2)C2CCCCC2)cc1 | i | 79µM*
Cn1ccnc1C(=O)c1cccc(NC(=O)C(=O)NCCO)c1 | i | -8%
CCc1ccc(C(=O)c2cn(CC(=O)Nc3ccc(F)c(F)c3)c3cc(OC)c(OC)cc3c2=O)cc1 | i | -17%
CCSc1nc2sc3c(c2c(=O)n1-c1ccc(C)c(Cl)c1)CCN(C(C)=O)C3 | i | u
O=C(Nc1cccc(Cl)c1)c1c(NC(=O)C(F)(F)F)sc2c1CCCC2 | u | -2%
COc1ccc(-c2nc3ccccc3n2Cc2ccc(C(C)C)cc2)cc1 | u | -4%
CCn1c(-n2nc(C)c(C)c2C)nc2c1c(=O)n(Cc1c(F)cccc1Cl)c(=O)n2C | i | 3%
CCc1ccc(OCCCSc2nc(-c3ccc(C(C)(C)C)cc3)nc3cc(=O)[nH]n23)cc1 | 79µM* | -22%
COc1ccc(-c2noc(CSc3nnc(-c4ccncc4)n3-c3ccc(OC)cc3)n2)cc1 | u | 79µM*
CCc1nc(NC(CC)CO)c(C#N)c2c1CCCC2 (configuration not stated) | i | -2%
COc1cccc(-c2nn(C)c3sc(C(=O)NCc4ccc(C)cc4)cc23)c1 | u | 89µM*
CCCN1CCC2(CC1)Oc1c(OC)cccc1C1CC(c3ccc4c(c3)OCO4)=NN12 (configuration not stated) | i | u
NNc1cccc(S(=O)(=O)c2cccc(NN)c2)c1 | u | 45µM*
CCNC(=O)N(Cc1nc(-c2ccc(C)cc2)no1)C1CCCCC1 | i | -8%
Cc1nn(-c2nc3c(c(=O)n(CC(N)=O)c(=O)n3C)n2Cc2ccccc2)c(C)c1C | i | -4%
Cc1cccc(C)c1Nc1c(-c2ccc(Cl)s2)nc2ncccn12 | 45µM* | u
SMILES | AID inhibitor | UDG counterscr
O=C(CCCn1c(=O)c2cccn2c2ccccc21)N1CCN(c2cccc(Cl)c2)CC1 | u | -11%
Cc1cc2nc(/C=C/c3cccc(C(F)(F)F)c3)sc2cc1C | i | -5%
C=C(Cl)COC(=O)c1ccc2c(c1)NC(=O)C(C)S2 (configuration not stated) | i | -14%
Cc1cccc(OCCCSc2nc(-c3ccc(C(C)(C)C)cc3)nc3cc(=O)[nH]n23)c1C | u | -21%
Cc1ccc(-n2[nH]c(CSc3nnnn3-c3ccccc3)cc2=O)cc1 | i | 89µM*
CCCCOc1c(Cl)cc(C(=O)N(Cc2ccc(C)o2)C2CCS(=O)(=O)C2)cc1Cl (configuration not stated) | u | 89µM*
CCN(CC)c1ccc(C(=O)NCc2ccc3c(c2)CCN3C(=O)c2ccccc2)cc1 | i | 19%
CCOc1ccc(C(=O)c2cn(CC(=O)Nc3ccc4c(c3)OCO4)c3ccc(OC)cc3c2=O)cc1 | 45µM* | -16%
COc1ccc(-c2noc(CSc3nnc(C)n3-c3ccc(F)cc3)n2)cc1 | i | 79µM*
Cc1nc(-c2cccc(S(=O)(=O)N3CCC(C(=O)NCc4ccccc4Cl)CC3)c2)no1 | i | u
CSc1ccc(C2CC(C)=NN2c2nc(-c3ccccc3)cs2)cc1 (configuration not stated) | i | -13%
C=CCOc1cccc2[nH]c(C(=O)O)cc12 | i | 3%
CCCCC(=O)Nc1oc2c(C)cccc2c(=O)c1-c1ccccc1 | i | 79µM*
O=C(O)CCCCCN1C(=O)CC(c2ccccc2)CC1=O | i | 2%
COc1ccc(NC(=O)CSc2nc3ccccc3nc2N2CCOCC2)c(OC)c1 | u | -8%
Cc1nc2c(C(=O)NCc3ccccc3)c[nH]n2c(=O)c1Cc1ccccc1Cl | 89µM* | -4%
CCCCN(C)CC(O)Cn1cc(/C=C/C(=O)c2ccc(OCC)cc2)c2ccccc21 (configuration not stated) | u | -17%
Cc1ccc(-c2noc(CSc3nnc(C)n3-c3ccc(F)cc3)n2)cc1 | i | u
COc1cc(NS(=O)(=O)c2ccc(C)cc2C)cc2sc(NC(=O)c3ccccc3)nc12 | i | 6%
COc1ccc(Nc2nc(Nc3ccc(F)cc3)nc3nccnc23)cc1 | 25µM* | 0%
CC(=O)C1=CC[C@H]2[C@@H]3CC[C@H]4C[C@@H](O)CC[C@]4(C)[C@H]3CC[C@]12C | i | -7%
N=C(N)c1ccc(OCc2ccncc2)cc1 | i | 7%
Cc1ccccc1-c1noc(CSc2nnc(Cc3ccccc3)n2-c2ccc(F)cc2)n1 | 20µM* | u
COCCNC(=O)c1ccc2c(c1)N(Cc1c(F)cccc1Cl)C(=O)c1ccccc1S2 | i | -11%
CC(=O)N1CCN(c2ncnc3c2c(-c2ccccc2)cn3-c2cccc(C)c2)CC1 | u | 79µM*
SMILES | AID inhibitor | UDG counterscr
CCOc1ccc(NC(=O)CN(c2ccc(Cl)cc2C)S(=O)(=O)c2ccccc2)cc1 | u | 89µM*
Cc1[nH]c2ccccc2c1CC(=O)NCc1cn2ccccc2n1 | i | 2%
O=C(O)C/C(=C/c1csc(-c2ccc(F)cc2)n1)c1nc2ccccc2s1 | i | 3%
Cc1ccc(NC(=O)CCN2CCN(CCO)CC2)cc1C | i | 34%
CNc1oc(-c2ccccc2F)nc1S(=O)(=O)c1ccc2c(c1)OCCO2 | i | 79µM*
O=C(NC1CCCCC1)c1ccc2c(c1)-c1ccccc1C2 | i | -4%
Cc1cc(=O)n(Cc2ccc(F)cc2Cl)c2c1c(C)nn2-c1ccccc1 | i | 38%
O=C(OCC1(COC(=O)c2ccc(F)cc2)CCCC(COC(=O)c2ccc(F)cc2)(COC(=O)c2ccc(F)cc2)C1=O)c1ccc(F)cc1 | i | -7%
COc1ccc(-c2nn3c(CN4CCOCC4)nnc3s2)c(OC)c1 | i | -3%
